Among the data in PubChem BioAssay (EPA / NIEHS) are AC50 and outcome values, retold here.

Read-out in test [1]: Vascular cell adhesion molecule 1 (VCAM1), VCAM1 (gene 7412)
Nature of the test: BSK_4H_VCAM1: BioMAP Diversity Plus: 4H Assay for Vascular cell adhesion molecule 1 (VCAM1) Biomarker Activity (AID 2283033).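 For outcome: cell-surface VCAM-1 protein measured by ELISA.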 The following applies: primary human endothelial cells (HUVEC); actives raise or lower the signal. The method in brief:
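In this human endothelial (HUVEC) system, biomarker ELISA was run 24 h after compound addition, and total protein in parallel wells was assessed by SRB at 560 nm; DMSO served as negative control.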

Read-out in test [2]: Interferon-gamma inducible Protein 10 (IP10), CXCL10 (gene 3627)
Nature of the test: BSK_BE3C_IP10: BioMAP Diversity Plus: BE3C Assay for Interferon-gamma inducible Protein 10 (IP10) Biomarker Activity (AID 2283034). The following applies: primary human bronchial epithelial cells; actives raise or lower the signal. The method in brief: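 BE3C cells (human bronchial epithelial, primary); 24 h exposure; ELISA for IP-10; DMSO-referenced bidirectional fit.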

Read-out in test [3]: Monokine induced gamma interferon (MIG), CXCL9 (gene 4283)
Description: BSK_BE3C_MIG: BioMAP Diversity Plus: BE3C Assay for Monokine induced gamma interferon (MIG) Biomarker Activity (AID 2283035).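 For outcome: MIG protein measured by ELISA in BE3C cultures after 24 h of dosing.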 The following applies: primary human bronchial epithelial cells; actives raise or lower the signal. The method in brief: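 hu bronchial epithelial 1° cells, 24 h cpd; MIG by ELISA; bidirectional fit, DMSO = baseline.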

Read-out in test [4]: Transforming growth factor beta 1 (TGFb1), TGFB1 (gene 7040)
Description: BSK_BE3C_TGFb1: BioMAP Diversity Plus: BE3C Assay for Transforming growth factor beta 1 (TGFb1) Biomarker Activity (AID 2283036;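 for outcome: TGF-b1 protein level measured by ELISA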). As to conditions: primary human bronchial epithelial cells; actives raise or lower the signal. The method, boiled down: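 TGF-b1 measured via ELISA, 24 h after chemical dosing of human bronchial epithelial cells (BE3C). Overt cytotoxicity assessed in parallel by SRB (0.1%, TCA-fixed, 560 nm); analysis bidirectional relative to DMSO.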

Read-out in test [5]: Plasminogen activator inhibitor-1 (PAI1), SERPINE1 (gene 5054)
Description: BSK_BE3C_PAI1: BioMAP Diversity Plus: BE3C Assay for Plasminogen activator inhibitor-1 (PAI1) Biomarker Activity (AID 2283037). As to conditions: primary human bronchial epithelial cells; actives raise or lower the signal. The method in brief:
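In this multiplexed primary-cell system, bronchial epithelial cells receive test chemical and are sampled at 24 h. PAI-1 is read by ELISA, with DMSO serving as negative control for bidirectional fitting.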

Read-out in test [6]: urokinase plasminogen activator (uPA), PLAU (gene 5328)
Nature of the test: BSK_BE3C_uPA: BioMAP Diversity Plus: BE3C Assay for urokinase plasminogen activator (uPA) Biomarker Activity (AID 2283038).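 For outcome: uPA protein level quantified by ELISA in cell cultures; uPA read one day after compound addition.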 As to conditions: primary human bronchial epithelial cells; actives raise or lower the signal. The method, boiled down:
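Human primary bronchial epithelial cells were exposed to chemical for 24 h, then uPA levels were measured by ELISA. Responses were fitted bidirectionally against DMSO as negative control and baseline. Parallel SRB staining of total protein gauged overt cytotoxicity.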

Read-out in test [7]: Urokinase-type plasminogen activator receptor (uPAR), PLAUR (gene 5329)
Nature of the test: BSK_BE3C_uPAR: BioMAP Diversity Plus: BE3C Assay for Urokinase-type plasminogen activator receptor (uPAR) Biomarker Activity (AID 2283039).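 For outcome: cells exposed to compound for one day before measurement.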 The following applies: primary human bronchial epithelial cells; actives raise or lower the signal. The method in brief:
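Chemically treated human bronchial epithelial cells (lung primary) are assayed for uPAR by ELISA after 24 h, with data fitted in both directions using DMSO as negative control.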

Read-out in test [8]: Interleukin-6 (IL6), IL6 (gene 3569)
Nature of the test: BSK_CASM3C_IL6: BioMAP Diversity Plus: CASM3C Assay for Interleukin-6 (IL6) Biomarker Activity for (AID 2283040). The following applies: primary human coronary artery smooth muscle cells; actives raise or lower the signal.

Read-out in test [9]: Tissue plasminogen activator (tPA), PLAT (gene 5327)
Description: BSK_BE3C_tPA: BioMAP Diversity Plus: BE3C Assay for Tissue plasminogen activator (tPA) Biomarker Activity (AID 2283041).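 For outcome: tPA level quantified by ELISA one day after compound addition.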 As to conditions: primary human bronchial epithelial cells; actives raise or lower the signal. The method, boiled down: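 Using human lung primary bronchial epithelial cells, tPA was measured by ELISA 24 h after dosing; data fitted relative to DMSO.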

Read-out in test [10]: Interleukin-8 (IL8), CXCL8 (gene 3576)
Description: BSK_CASM3C_IL8: BioMAP Diversity Plus: CASM3C Assay for Interleukin-8 (IL8) Biomarker Activity (AID 2283042).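 Note: IL-8 protein level quantified by ELISA.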 The following applies: primary human coronary artery smooth muscle cells; actives raise or lower the signal.

Read-out in test [11]: Human Leukocyte Antigen - DR isotype (HLADR), HLA-DRA (gene 3122)
Description: BSK_CASM3C_HLADR: BioMAP Diversity Plus: CASM3C Assay for Human Leukocyte Antigen - DR isotype (HLADR) Biomarker Activity (AID 2283043).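 Note: cell-surface HLA-DR protein level quantified by ELISA.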 The following applies: primary human coronary artery smooth muscle cells; actives raise or lower the signal.

Read-out in test [12]: Macrophage colony-stimulating factor (MCSF), CSF1 (gene 1435)
Nature of the test: BSK_CASM3C_MCSF: BioMAP Diversity Plus: CASM3C Assay for Macrophage colony-stimulating factor (MCSF) Biomarker Activity (AID 2283044).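 Note: M-CSF protein amount quantified by ELISA after 24 h exposure.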 As to conditions: primary human coronary artery smooth muscle cells; actives raise or lower the signal.

Read-out in test [13]: Low-density lipoprotein receptor (LDLR), LDLR (gene 3949)
Nature of the test: BSK_CASM3C_LDLR: BioMAP Diversity Plus: CASM3C Assay for Low-density lipoprotein receptor (LDLR) Biomarker Activity (AID 2283045).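 Note: LDLR protein level on the cell surface quantified by ELISA.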 As to conditions: primary human coronary artery smooth muscle cells; actives raise or lower the signal.

Read-out in test [14]: Monocyte Chemoattractant Protein-1 (MCP1), CCL2 (gene 6347)
Description: BSK_CASM3C_MCP1: BioMAP Diversity Plus: CASM3C Assay for Monocyte Chemoattractant Protein-1 (MCP1) Biomarker Activity (AID 2283046).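 Note: MCP-1 level quantified by ELISA 24 h after dosing.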 As to conditions: primary human coronary artery smooth muscle cells; actives raise or lower the signal.

Test [15] in a line: BSK_CASM3C_Proliferation: Cell Proliferation Assessment in the BioMAP Diversity Plus: CASM3C Assay (AID 2283047).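 Note: sulforhodamine B total protein stain as relative cell number at 560 nm; sub-confluent cells exposed 48 h before staining; fitted both ways against DMSO so gain or loss of cell number.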 The following applies: primary human coronary artery smooth muscle cells.
Read-out in test [16]: Monokine induced gamma interferon (MIG), CXCL9 (gene 4283)
Nature of the test: BSK_CASM3C_MIG: BioMAP Diversity Plus: CASM3C Assay for Monokine induced gamma interferon (MIG) Biomarker Activity (AID 2283048). The following applies: primary human coronary artery smooth muscle cells; actives raise or lower the signal.

Read-out in test [17]: serum amyloid A (SAA), SAA1 (gene 6288)
Nature of the test: BSK_CASM3C_SAA: BioMAP Diversity Plus: CASM3C Assay for serum amyloid A (SAA) Biomarker Activity (AID 2283049).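 Note: SAA protein level quantified by ELISA.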 The following applies: primary human coronary artery smooth muscle cells; actives raise or lower the signal.

Test [18] is described as follows: BSK_CASM3C_SRB: Viability Assessment in the BioMAP Diversity Plus: CASM3C Assay (AID 2283050).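 Note: total protein by SRB staining as cytotoxicity measure in parallel cultures.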 The following applies: primary human coronary artery smooth muscle cells.
Read-out in test [19]: Thrombomodulin, THBD (gene 7056)
Description: BSK_CASM3C_Thrombomodulin: BioMAP Diversity Plus: CASM3C Assay for Thrombomodulin Biomarker Activity (AID 2283051).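 Note: thrombomodulin protein level measured by ELISA 24 h after dosing.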 As to conditions: primary human coronary artery smooth muscle cells; actives raise or lower the signal.

Read-out in test [20]: Tissue Factor, F3 (gene 2152)
Nature of the test: BSK_CASM3C_TissueFactor: BioMAP Diversity Plus: CASM3C Assay for Tissue Factor Biomarker Activity (AID 2283052).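 Note: cell surface tissue factor protein level read by ELISA.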 As to conditions: primary human coronary artery smooth muscle cells; actives raise or lower the signal.

Some structures have more than one record in an assay (separate samples or runs), and their calls can disagree. Calls of active or inactive are those of the source. Rule for the calls: active = hit-call score of the fitted dose curve at least 0.9, where 1 is the maximum; inactive = score below 0.9.

With `CC(C)c1ccc(C(C)C)cc1`, the concentration at half-maximal activity (AC50) in test [1] was 35.1 µM (active); in test [2], 30.9 µM (active); in test [7], 20 µM (active); in [8], 20 µM (active); in [9], 23.3 µM (active); in test [11], 25.9 µM (active). The AC50 was 32.4 µM (active) in test [12]; 32.4 µM (active) in [14]; 31.4 µM (active) in test [15]; 31.3 µM (active) in [16]; 30.6 µM (active) in test [18]; 35.5 µM (active) in test [20]. Also, the outcome in [3], in [4], in test [5], in [6], in test [10] and in test [13] was inactive. Further, the outcome in [17] and in [19] was inactive.
In the case of `C=C[Si](OCC)(OCC)OCC`, the outcome in [1], in test [2], in [3], in [4], in test [5] and in test [6] was inactive. In addition, the result in test [7], in [8], in test [9], in test [10], in test [11] and in test [12] was inactive. The outcome in [13], in [14], in test [15], in test [16], in test [17] and in [18] was inactive. Further, the result in [19] and in test [20] was inactive.
On to `CCCCC(CC)COC(=O)/C=C\C(=O)OCC(CC)CCCC` (stereo not given), for which the result in test [1], in test [2], in [3], in test [4], in [5] and in test [6] was inactive. Moreover, the result in test [7], in test [8], in [9], in [10], in test [11] and in test [12] was inactive. Also, the result in [13], in [14], in [15], in test [16], in [17] and in [18] was inactive. Moreover, the outcome in [19] and in test [20] was inactive.
On to `C=C(C)C(=O)O[C@H]1C[C@@H]2CC[C@@]1(C)C2(C)C`, for which the AC50 in [1] was 10.1 µM (active); in test [2], 33.2 µM (active); in test [3], 30.4 µM (active); in test [4], 26.4 µM (active); in [5], 20 µM (active); in [6], 20 µM (active). For the same compound, the concentration at half-maximal activity (AC50) was 32.2 µM (active) in [7]; 13 µM (active) in test [8]; 20 µM (active) in test [9]; 22.3 µM (active) in test [10]; 8.32 µM (active) in test [11]; 7.53 µM (active) in [12]. Moreover, the AC50 in test [14] is 12.4 µM (active); in test [15] it was 23.5 µM (active); in test [16], 27.1 µM (active); in test [18], 13.2 µM (active); in test [20], 9.73 µM (active). In addition, the result in [13], in test [17] and in [19] was inactive.
With `Cc1cc(C2(c3cc(C)c(O)cc3C)OS(=O)(=O)c3ccccc32)c(C)cc1O`, the outcome in [1], in test [2], in test [3], in test [5], in test [6] and in test [7] was inactive. Besides, the outcome in [8], in [9], in [10], in [11], in test [12] and in test [13] was inactive. Besides, the outcome in test [14], in [15], in [16], in [17], in test [18] and in test [19] was inactive. Further, in test [20], the result was inactive.
As to `COc1cc(C=O)ccc1OC(=O)C(C)C`, the result in test [1], in test [2], in [3], in [5], in [6] and in [7] was inactive. In addition, the result in [8], in [9], in test [10], in test [11], in [12] and in [13] was inactive. Further, the outcome in test [14], in test [15], in test [16], in [17], in [18] and in test [19] was inactive. Also, the result in test [20] was inactive. In addition, the AC50 was 2.86 µM (active) in test [12] and 0.15 µM (active) in [13].

The AC50 is the concentration at which the activity in the assay is half-maximal.
